# Screening results deposited in PubChem BioAssay by several laboratories.
# MT1-MMP txn act – MT1-MMP promoter reporter activation – cell-based, luciferase luminescence, primary screen. HT1080 MT1-MMP promoter luciferase reporter, overnight; active compounds read high. 86,000 tested, 0.16% active. activation factor at 10 µM;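 active = activation factor of at least 2 for MT1-MMP transcription at 10 µM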
# Measles CPE – compounds protecting cells from measles virus cytopathic effect, primary screen, measles RdRp inhibitor project, single point, MLSMR library, absorbance. Measles virus-infected cells, CPE protection. 140,000 tested, 1.5% active. protection (pct of control), % at 4 µM; in the data active = protection mostly above about 24%, no sharp cut-off; inactive = mostly below about 26%
# Smad3 FoxH1 inh – Smad3/FoxH1 peptide binding inhibitors, primary screen, biochemical, TR-FRET. 88,000 tested, 0.29% active. TR-FRET Smad3/Dy647-FoxH1 peptide binding, europium anti-His. Mothers against decapentaplegic homolog 3 (Homo sapiens), P84022. inhibition, % at 25 µM;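 active = compounds that reduce the energy-transfer binding signal between the protein and its labelled peptide by more than half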;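 note: 0% = Smad3 plus labelled peptide maximal FRET and 100% = peptide-only background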
# Target sequence (P84022 whole entry, looked up): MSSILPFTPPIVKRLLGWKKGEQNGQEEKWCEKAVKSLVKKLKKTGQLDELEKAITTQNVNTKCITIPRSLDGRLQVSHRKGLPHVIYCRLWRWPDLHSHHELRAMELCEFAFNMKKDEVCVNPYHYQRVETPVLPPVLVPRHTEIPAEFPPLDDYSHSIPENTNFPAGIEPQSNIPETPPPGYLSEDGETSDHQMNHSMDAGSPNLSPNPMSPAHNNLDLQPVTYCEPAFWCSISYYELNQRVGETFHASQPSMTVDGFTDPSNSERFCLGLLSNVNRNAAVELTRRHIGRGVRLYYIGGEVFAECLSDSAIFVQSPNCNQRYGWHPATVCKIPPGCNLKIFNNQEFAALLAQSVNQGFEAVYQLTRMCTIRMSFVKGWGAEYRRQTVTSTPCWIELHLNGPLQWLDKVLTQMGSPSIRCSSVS
# Starred values were filed as active, the others as inactive; · = no result given. Rows were chosen to be rich in hits. Some 1.7% of all compounds tested hit in one or more screens of this group.
SMILES,MT1-MMP txn act,Measles CPE,Smad3 FoxH1 inh
COc1cc2c(cc1OC)C(CCN)=NCC2,·,·,21
CCc1c(O)cc(=O)n(-c2ccccc2)c1-c1ccccc1,·,26*,·
CC(=O)C1=C(O)C(=O)N(Cc2ccco2)C1c1ccc(F)cc1 (stereo not given),1.1,6,9
CC(NC(=S)Nc1c(Br)cccc1OC(F)F)C(C)(C)C (stereo not given),·,5,·
Cc1ccc2c(c1)N[C@H](c1ccc(C(=O)O)cc1)c1cccn1-2,·,·,13
Cc1noc(C)c1COC(=O)c1cccnc1SCC(=O)Nc1ccc2c(c1)OCO2,1.1,5,51*
NC(N)=N/N=C(/c1ccc(Cl)cc1)C1CC1,·,·,-12
O=C(O)c1c[nH]c2cc(OCc3ccccc3)ccc2c1=O,·,·,-9
COc1cc(/C=C/C(=O)NNc2c(F)c(F)cc(F)c2F)ccc1OC(F)F,1.2,19,-1
Fc1ccc(F)c(CN2CCN(c3ncccn3)CC2)c1,1,7,-3
CC1(C)NC(=O)N(CCCCOc2ccc(Br)cc2Cl)C1=O,1,8,3
c1ccc(-c2nnc(CN3CCC4(CC3)OCCO4)o2)cc1,1.3,2,4
O=C(Cc1ccccc1)Nc1nnc(-c2cccs2)s1,1.3,22,-3
COc1ccc(N2C(=O)[C@@H]3Cc4ccccc4CN3C2=O)cc1,1.1,32*,0
CC(C)CNC(=O)c1ccccc1NC(=O)c1ccc(CN2CCOCC2)cc1,1.1,11,10
CC1(C)NC(=O)N(CC(O)COc2cc3ccccc3cc2C(=O)N2CCCCC2)C1=O (stereo not given),1.2,2,-4
COc1cc(Cl)c(C)cc1NC(=O)CSc1cc(Cl)ccc1Cl,·,3,·
CC(=O)c1c(O)cc(=O)n(-c2ccccc2)c1-c1ccc(Cl)cc1,·,5,·
c1coc(-c2nc3ccccc3nc2-c2ccco2)c1,1,41*,8
CCOC(=O)C1=C(C)N(CCCC(=O)O)C(=O)NC1c1ccccc1OC(=O)c1cccc(I)c1 (stereo not given),1.1,·,·
CC(C)c1ccc(OCC(=O)Nc2ccc(OC(F)(F)F)cc2)cc1,·,35*,·
COC(=O)CSc1nnc(Cc2cc(=O)[nH]c(=O)[nH]2)n1-c1cccc(OC)c1,1.2,23,10
O=C(COC(=O)c1n[nH]c2ccccc12)Nc1ccc(S(=O)(=O)N2CCCC2)cc1,1.1,71*,14
N#CC(C#N)=C1CCc2ccccc2N1,1.2,59*,5
Nc1nc2c(ncn2[C@@H]2CC[C@@H](CO)O2)c(=O)n1C(=O)c1ccccc1,·,·,1
SMILES,MT1-MMP txn act,Measles CPE,Smad3 FoxH1 inh
O=C(COc1ccc([N+](=O)[O-])cc1)N(Cc1ccccc1)Cc1ccccc1,·,32*,·
O=C(NCCc1c[nH]c2ccccc12)C(F)(F)F,1.2,45*,7
CC(=O)c1ccc(NC(=O)Nc2ccc3c(c2)N(C)C(=O)CS3)cc1,1.1,14,2
CC1(C)OCC(CSC2=C(SCC3COC(C)(C)O3)C(=O)c3ncccc3C2=O)O1 (stereo not given),1.2,·,·
COC(=O)[C@@]1(Cc2ccccc2)[C@H]2c3cc(C(=O)N4CCCC4)n(Cc4ccc(C(F)(F)F)nc4)c3C[C@H]2CN1C(=O)c1ccccc1,1.1,·,·
CC(=O)O[C@H]1CC[C@@]2(C)[C@@H](CC[C@H]3[C@H]2CC(=O)[C@]2(C)[C@@H]3C[C@H]3CC(C)=CC(=O)[C@@H]32)C1,·,·,15
CO[C@@H]1/C=C\O[C@]2(C)Oc3c(C)c(O)c4c(O)c(c(CN5CCN(C)CC5)c(O)c4c3C2=O)NC(=O)C(C)=C/C=C\[C@@H](C)[C@@H](O)[C@H](C)[C@@H](O)[C@H](C)[C@H](OC(C)=O)[C@@H]1C,·,·,7
CN(CC(=O)O)Cc1c(O)c(Cl)cc(Cl)c1Cl,·,·,33
COc1ccc(C(=O)N2CCN(c3ccc([N+](=O)[O-])c(-n4nc(C)cc4C)c3)CC2)cc1,·,23*,·
COc1ccc(OCCC(=O)OCc2c(C)noc2C)cc1,·,35*,·
CCOC(=O)c1ccc(N2Cc3cc(C)c(C)cc3C2)cc1O,1.2,·,8
COc1ccc(C2CC(c3cc(OC)ccc3OC)n3nnnc3N2)cc1 (stereo not given),1.2,7,-9
O=C(CSc1n[nH]c(-c2cccs2)n1)NCc1ccc2c(c1)OCO2,1.1,12*,20
Cc1ccc[n+](-c2[nH]c(=O)sc2/C=N/NC(=O)c2ccccc2[O-])c1,·,10,·
O=C(COC(=O)c1cc(S(=O)(=O)N2CCOCC2)ccc1O)NCCc1ccccc1,1.1,39*,1
COC(=O)[C@@]1(Cc2ccc(OC)cc2)[C@H]2c3cc(C(=O)N(C)C)n(Cc4ccsc4Br)c3C[C@H]2CN1C(=O)c1ccccc1,1.2,·,·
COc1cc2c(cc1OC)CN(C(=O)c1ccccc1C(=O)O)CC2,0.8,60*,-3
Cc1cc(C)n2nc(C(=O)NCc3ccccc3)nc2n1,1.1,6,8
O=S(=O)(NCCCCCNS(=O)(=O)c1ccccc1)c1ccccc1,1,15,-1
CCOc1cc(/C=N/NC(N)=O)cc(Br)c1OCC(=O)Nc1ccccc1C,·,2,·
Cc1ccc(C(=O)NCC(=O)OCC(=O)c2cc(C)n(Cc3ccco3)c2C)cc1,·,4,·
N#Cc1ccc(C(=O)NCC(c2ccco2)N2CCCCC2)cc1 (stereo not given),1.3,46*,-12
O=c1c(Cl)c(NCc2ccc(F)cc2)cnn1C12CC3CC(CC(C3)C1)C2,·,36*,·
Cc1cccc(S(=O)(=O)Nc2nc3ccccc3nc2NCc2ccc3c(c2)OCO3)c1,·,3,·
CCOC(=O)c1c2c(n3ccccc13)C(=O)c1ccccc1C2=O,·,·,9
SMILES,MT1-MMP txn act,Measles CPE,Smad3 FoxH1 inh
Cc1ccc(NC(=O)c2cncc(Br)c2)cc1S(=O)(=O)N(C)C,·,6,·
O=C(CC1SC(=O)N(Cc2cccc3ccccc23)C1=O)Nc1nccs1 (stereo not given),·,2,·
CC1(C)NC(=O)N(CCCOc2ccc(Br)cc2Cl)C1=O,1.4,57*,8
COc1ccnc(Oc2ccc(F)cc2)c1C(=O)N/C=N/OCc1ccc(F)cc1Cl,·,15,·
CC(C)NS(=O)(=O)c1ccc(CCC(=O)Nc2ccc3c(c2)OCO3)cc1,1.2,12,-3
Cc1ccc(-c2nc(C3CCCN(S(=O)(=O)c4ccc(C(C)(C)C)cc4)C3)no2)cc1 (stereo not given),·,11,·
CCOC(=O)c1c(-c2ccccc2)csc1NC(=O)/C(C#N)=C/c1ccc(O)c(OC)c1,·,16,·
Nc1c(S(=O)(=O)c2cccs2)c2nc3ccccc3nc2n1/N=C/c1cccc(O)c1,1,4,8
O=C(NC(Cc1c[nH]c2ccccc12)C(=O)Nc1ccc(F)c([N+](=O)[O-])c1)c1cccs1 (stereo not given),·,35,·
CC(C)(C[C@@]1(C)NC(=O)NC1=O)OCc1ccccc1,·,·,2
